Sampled rows, rich in hits. Any-hit rate of the full collection: about 3.4%.
JMJD2E inh = qHTS Assay for Inhibitors of Human Jumonji Domain Containing 2E (JMJD2E); Potency, µM (highest dose often 57.1 µM), for inactives: at the highest dose activity change, negative = inhibition, most hits filed as inhibitors; JMJD2E catalytic domain, FDH-coupled NADH fluorescence (FDH is formaldehyde dehydrogenase); actives 1.6% (n = 230,000); AID 2147, 2009; Lysine-specific demethylase 4E (Homo sapiens), B2RXH2; active = well fitted inhibition curve with a large enough effect, not every such curve was filed as active; inconclusive = small, poorly fitted or top-dose-only effect, or another doubt; inactive = no such curve, though single readings can be large or run the other way;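 note: 0% = wells with enzyme and -100% = buffer wells without enzyme; nearly all actives have a fitted effect of over 50% in size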
Target sequence (B2RXH2 1-337 limits assumed): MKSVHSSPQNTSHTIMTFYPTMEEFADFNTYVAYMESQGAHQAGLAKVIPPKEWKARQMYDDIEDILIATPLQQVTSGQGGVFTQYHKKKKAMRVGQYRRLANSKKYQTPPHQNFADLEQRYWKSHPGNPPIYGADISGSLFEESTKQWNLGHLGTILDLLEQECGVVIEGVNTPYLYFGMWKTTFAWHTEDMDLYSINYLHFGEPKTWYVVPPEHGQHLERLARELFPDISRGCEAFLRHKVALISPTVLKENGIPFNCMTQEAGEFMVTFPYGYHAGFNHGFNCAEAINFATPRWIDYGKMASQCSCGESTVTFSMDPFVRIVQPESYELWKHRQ
RGS12 GoLoco inh = qHTS Assay for Inhibitors of RGS12 GoLoco Motif Activity (Red Fluorophore); actives 0.44% (n = 230,000); AID 880, 2007; Gai1:RGS12 GoLoco peptide FP, rhodamine, 10 min; Potency, µM (highest dose often 61.6 µM), without a hit: at the top dose activity, negative = inhibition, actives largely listed as inhibitors; active = well fitted inhibition curve with a large enough effect, not every such curve was filed as active; inactive = no such curve, though single readings can be large or run the other way; note: nearly all actives have a fitted effect of over 30% in size
Target sequence (P63096 whole entry, looked up): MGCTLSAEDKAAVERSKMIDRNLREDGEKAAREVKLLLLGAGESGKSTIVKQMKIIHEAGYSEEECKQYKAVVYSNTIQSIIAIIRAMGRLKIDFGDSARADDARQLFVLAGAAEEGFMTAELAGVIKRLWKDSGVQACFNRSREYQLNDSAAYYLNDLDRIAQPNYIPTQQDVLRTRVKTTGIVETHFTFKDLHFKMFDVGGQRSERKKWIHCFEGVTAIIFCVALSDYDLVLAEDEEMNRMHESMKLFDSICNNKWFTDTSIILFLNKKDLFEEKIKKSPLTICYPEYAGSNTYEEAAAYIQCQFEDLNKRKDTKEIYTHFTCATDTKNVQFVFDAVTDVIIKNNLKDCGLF
Tau fibril ThT = qHTS for Inhibitors of Tau Fibril Formation, Thioflavin T Binding | recombinant tau K18 P301L, heparin-induced fibrillization, ThT fluorescence | Potency, µM (top dose mostly 57.4 µM), without a hit: at the top dose activity, negative = inhibition, actives largely listed as inhibitors | actives 2.1% (n = 270,000); note: nearly all actives have a fitted effect of over 55% in size
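Recombinant human tau K18 fragment […] carrying P301L, 15 uM unlabeled plus 0.24 uM Alexa 594-labeled, was fibrillized with 20 uM heparin in 100 mM sodium acetate pH 7 for 6 hr at 37 C; 30 uM ThT fluorescence read after 1 hr.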
Tau fluor counter = Counterscreen qHTS for Inhibitors of Tau Fibril Formation, Fluorescence Polarization; Potency, µM (doses to about 57.7 µM), for the others: top-dose activity change, negative = decrease; AID 1463, 2008; tau K18 P301L Alexa594 fluorescence, heparin fibrillization; actives 0.93% (n = 280,000); note: nearly all actives have a fitted effect of over 55% in size
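Human tau K18 P301L (15 uM unlabeled, 0.24 uM Alexa 594-labeled) in 100 mM sodium acetate pH 7 with 20 uM heparin, 6 hr at 37 C. ThT 30 uM added, 1 hr ambient; Alexa 594 FP and total fluorescence read at 555/632 nm.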
Tau FP inhib = qHTS for Inhibitors of Tau Fibril Formation, Fluorescence Polarization | Potency, µM (top dose mostly 57.7 µM), without a hit: top-dose activity, negative = inhibition, hits mostly inhibitors | actives 0.39% (n = 280,000) | K18 P301L tau heparin fibrillization, Alexa594 FP, 6 h | AID 1468, 2008; note: nearly all actives have a fitted effect of over 55% in size
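Human K18 P301L fragment (15 uM unlabeled plus 0.24 uM Alexa 594-labeled) in 100 mM sodium acetate pH 7 with compound, aggregation induced by 20 uM heparin for 6 hr at 37 C. ThT (30 uM) added for 1 hr, then Alexa 594 FP read.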
* = called active by the depositor; ? = inconclusive; nt = not tested or not shown; [ ] = remark or other dose. Unless noted, calls come from the whole dose curve; as a rule, active = well fitted curve in the direction sought with a large enough effect; inconclusive = small, poorly fitted or top-dose-only effect, or another doubt; inactive = no such curve, though single readings can be large; an effect the other way counts as inactive or inconclusive. Unless noted, % is set by controls: 0 for no effect and ±100 for the full control effect; potency is the fitted concentration of half-maximal effect.

SMILES	JMJD2E inh	RGS12 GoLoco inh	Tau fibril ThT	Tau fluor counter	Tau FP inhib
COc1ccc(C(CNC(=O)c2cccc([N+](=O)[O-])c2)N2CCOCC2)cc1 (stereo not drawn)	nt	nt	-5.0%	-13.0%	-0.2%
COc1ccc(NC(=O)c2c(C)oc3ccc(O)c(CN4CCCCCC4)c23)cc1	nt	nt	?	-28.2%	-0.8%
CC[n+]1c(/C=C/N(C)c2ccccc2)oc2ccc(Cl)cc21	-3.5%	-8.0%	4.4%	1.2%	8.6%
Cc1ccn2c(=O)c(C(=O)NC(C)c3ccccc3)c(O)nc2c1 (stereo not drawn)	nt	nt	5.7%	-1.0%	-1.9%
O=C(Cn1ncc2ccc(Cl)cc21)NCc1ccc(F)cc1	nt	nt	-10.3%	-13.1%	-10.3%
CCCC(=O)NC(NC(=S)Nc1ccc(N=Nc2ccccc2)cc1)C(Cl)(Cl)Cl (stereo not drawn)	-1.7%	-5.3%	14.1µM*	?	?
Cc1ccccc1NS(=O)(=O)c1ccc2[nH]cc(C(=O)NC3CCCCC3)c(=O)c2c1	nt	nt	8.2%	?	28.2µM*
Cc1ccc2c(CC(=O)N(Cc3ccc(N(C)C)cc3)Cc3ccco3)coc2c1C	nt	nt	?	?	3.4%
O=c1cccccc1NN=C1CCCCC1	-23.2%	-1.7%	nt	-14.8%	-6.6%
COc1ccc(N2CCN(C(=O)CSc3c4c(nc5ccc(Cl)cc35)CCCC4)CC2)cc1	nt	nt	14.1µM*	?	-5.0%
COc1ccc(/C=C\c2onc(C)c2S(=O)(=O)N2CCC(C(=O)Nc3cccc(OC)c3)CC2)cc1	nt	nt	-0.5%	?	?
Cc1ccc(C(=O)CSc2nc(-c3ccccc3)ccc2C#N)cc1	-6.2%	13.0%	?	?	-2.5%
COc1cc(C2CC(=O)N3CN(c4ccccc4C)CSC3=C2C#N)cc(OC)c1OC (stereo not drawn)	11.2µM*	-33.3%	22.4µM*	-12.7%	?
O=C(Cc1cnn(-c2ccccc2)c1)c1ccc(O)c(O)c1O	12.6µM*	1.5%	14.1µM*	?	?
COc1ccc2nc(Nc3ccccc3OC)sc2c1	-7.7%	-6.5%	12.6µM*	?	10.4%
CCOc1ccc(-c2n[nH]c(C)c2Oc2ccc(OC)cc2)c(O)c1	?	1.5%	-18.8%	14.1µM*[quencher]	?
CCn1c(SCC(=O)NNC(=O)c2ccc(OC)cc2)nnc1-c1ccco1	-3.1%	15.5%	5.62µM*	-45.3%	0.2%[2.34 µM]
Cc1ccc(NC(=O)c2oc3ccc(S(=O)(=O)N4CCC5(CC4)OCCO5)cc3c2C)c(C)c1	nt	nt	9.2%	-7.1%	1.7%
COC(=O)c1c(-c2cccs2)csc1NC(=O)c1cc(OC)cc(OC)c1	nt	nt	?	-28.5%	?
COc1cc(/C=N/NC(=O)c2ccccc2)ccc1O	?	4.9%	-16.0%	-1.7%	1.7%
C=CCc1cccc(CNc2nc3ccccc3n2C(C)C)c1O	-18.6%	5.4%	-15.0%	11.2µM*[quencher]	5.3%
CCC1=Nc2cc(C(=O)NCCc3ccc(OC)c(OC)c3)ccc2Sc2ccccc21	nt	nt	?	?	-6.3%
Nc1ccccc1NC1CCCCC1	14.1µM*	5.4%	22.4µM*	?	-6.8%
Cc1ccc(Cn2c(=O)n(-c3cccc(C(F)(F)F)c3)c(=O)c3c(C)c(C)sc32)c(C)c1	nt	nt	6.1%	-0.8%	-7.4%
S=C(NCCC(c1ccccc1)c1ccccc1)Nc1cccc(Cl)c1	-2.7%	5.1%	17.9%	7.08µM*[quencher]	14.1µM*
SMILES	JMJD2E inh	RGS12 GoLoco inh	Tau fibril ThT	Tau fluor counter	Tau FP inhib
O=c1cc(N=Nc2ccc(Cl)cc2)[nH]c(=O)[nH]1	?	-9.4%	11.2µM*	?	?
Cc1nn(-c2ccccc2)c2c1C(c1ccc([N+](=O)[O-])cc1)C(C#N)=C(N)O2 (stereo not drawn)	17.8µM*	0.8%	?	?	-12.5%
COc1cccc(/C=N/NC(=O)c2ccc(-c3ccccc3)cc2)c1O	?	-9.6%	?	-28.8%	2.1%
COc1cc(/C=C2/SC(=O)NC2=O)ccc1Oc1ccc([N+](=O)[O-])cc1[N+](=O)[O-]	4.9%	-9.3%	15.8µM*	?	-7.3%
COc1cc(OC)cc(OC)c1	6.6%	17.8µM*	0.6%	-5.2%	-2.8%
Brc1ccc2ncnc(Nc3ccc(N4CCOCC4)cc3)c2c1	-6.2%	7.6%	8.91µM*	?	9.9%
CNC(=O)c1ccc(-c2sc3nc(N4CCOCC4)c4c(c3c2N)CC(C)(C)OC4)o1	?	74.1%	?	?	2.0%
CCc1cccc(C)c1NC(=O)CN1CCCN(Cc2ccccc2Cl)S1(=O)=O	nt	nt	-0.9%	-4.8%	12.9%
COc1ccc(S(=O)(=O)NCCC(=O)NCc2ccccc2)cc1	6.3%	nt	10.2%	7.94µM*[quencher]	?
Cc1ccccc1-c1cc2nccc(-c3cc(Cl)ccc3O)n2n1	nt	nt	8.6%	4.2%	2.1%
O=C(O)c1ccc(-c2nc(-c3ccccc3)c(-c3cccs3)[nH]2)cc1	?	17.1%	nt	-30.4%	?
O=C(Nc1nnc(S(=O)(=O)N2CCN(c3ccc(F)cc3)CC2)s1)c1ccc(Cl)cc1	nt	nt	?	-21.6%	-7.6%
CC[C@@H](C)[C@@H](CO[C@@H](Cc1ccccc1)C(=O)N[C@@H](CCS(C)(=O)=O)C(=O)OC(C)C)NC[C@@H](N)CS	nt	-26.5%	35.5µM*	-11.0%	?
COc1ccccc1-c1cc2nc(C)c(CCC(=O)NCc3cccc(Cl)c3)c(C)n2n1	nt	nt	-13.0%	-15.3%	-3.4%
Cc1ccc(N2C(=O)C(Cl)=C(N3CCOCC3)C2=O)cc1Cl	0.3%	-4.6%	14.1µM*	?	22.4µM*
O=C(/C(=C/O)N=Nc1ccccc1)c1ccncc1	-4.4%	17.9%	14.1µM*	-18.5%	-2.9%
CCOc1ccc(C(=O)NCC(c2ccco2)S(=O)(=O)c2ccc(C)cc2)cc1 (stereo not drawn)	nt	nt	-14.0%	-9.2%	2.5%
Cc1cccc(N(C)S(=O)(=O)c2nnc(NC(=O)C3CCCCC3)s2)c1	nt	nt	-7.5%	-12.7%	-3.9%
CC[n+]1ccc(C)c2cc(P(=O)(c3ccccc3)c3ccccc3)ccc21	25.1µM*	-35.8%	?	-19.5%	-3.3%
O=C(Nc1ccc(F)c(Cl)c1)Nc1csc2ccccc12	2.5%	7.3%	nt	7.94µM*[quencher]	?
Cc1nn(-c2ccccc2)c(C)c1/C=N/n1cnnc1	3.5%	1.1%	-5.3%	-7.8%	-10.4%

Compound activity from PubChem.
